# A number with no mark means an inactive call.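 The calls were made as follows: active = z-score of at least 1.8 in each of two replicates, scored against plate mean and spread of sample wells; inactive = the rest.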
# Assay: galactose survival enhancers in mitochondrial complex I cybrids – cell-based, galactose medium, ATP luminescence, primary screen (AID 1645843);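 also: positive z means more ATP and so rescue of galactose-driven cybrid death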
# Settings: complex I mutant cybrid cells, 72 h, active compounds read high
row,SMILES,z-score
1,CCCCc1ncc(-c2nc3ccc(C)cc3c(C(=O)N(C)CC)c2C)cn1,-0.54
2,COc1ccc(-c2ncnc3sc(C)c(C)c23)c(OC)c1,0.66
3,Cc1ccc(C(=O)N2CCNC(=O)C2Cc2ccccc2)c(F)c1 (stereo not given),-0.535
4,COc1cccc(OC)c1-c1noc(CCN2C(=O)COc3ccccc32)n1,1.39
5,Cc1nsc(NC(=O)N2CCCN(c3ccc(F)cc3)CC2)n1,-0.27
6,CCCN(C(=O)c1cccc(C#CC(C)(C)O)c1)C(CC)CC,-0.23
7,CCC1(CC)CC1C(=O)N1CCC(n2cc(C3(O)CCCC3)nn2)CC1 (stereo not given),-0.565
8,O=c1c2sccc2ncn1Cc1nc2ccccc2[nH]1,0.03
9,CC(C)Cc1cn(C2CCN(C3CCCCCC3)CC2)nn1,-0.565
10,CCCCc1cn(C2CCN(C(=O)C3CCCCCC3)CC2)nn1,-0.56
11,COc1cccc(CN2CCN(c3ccc4cccc(OC)c4n3)CC2)c1,-0.86
12,Cc1nsc(NC(=O)N2CCCCC2c2cccc(F)c2)n1 (stereo not given),-0.55
13,Cc1cccc2c(=O)n(Cc3ccc(Cl)s3)cnc12,0.23
14,CCC(CC)(CCC#N)CNC1COC2(CCCCC2)C1 (stereo not given),-0.53
15,Cc1c(C(F)(F)F)nc(-c2ccc(CN3CCN(C)C(=O)C3)cc2)[nH]c1=O,-0.5
16,CCC1CN(C(=O)c2cc(-c3cnn(C)c3)nc3c(C)cccc23)CCN1C (stereo not given),-0.31
17,CCCC[C@@H](N)C(=O)N1CCC(n2cc(CCCO)nn2)CC1,-0.47
18,Cc1cccc(-n2cc(-c3ccn(CC(=O)Nc4ccnn4C)n3)cn2)c1,1.22
19,CCCCCNC(=O)N1CCC2(CC1)Nc1ccccc1N(CC1CC1)C2=O,0.705
20,COc1nccnc1-c1ccc2c(c1)OCO2,0.365

row,SMILES,z-score
1,Cc1cnc(NCCCn2ncc3ccccc32)nc1-c1cnn(C)c1,0.065
2,CC(CC12CC3CC(CC(C3)C1)C2)n1cnc2nccnc2c1=O (stereo not given),1.54
3,CCCc1cn(C2CCN(C(=O)C(C)N3CCCC3)CC2)nn1 (stereo not given),-0.35
4,Cc1c(C(F)(F)F)nc(-c2ccc(CN(C)C)cc2)[nH]c1=O,-0.555
5,CCCn1cnc(NC(=O)NC2CCN(Cc3ccccc3)CC2)n1,0.58
6,CCC(CC)CN1CCC(N2CCSCC2)CC1,-0.55
7,CCCc1cc(C(=O)N2CCCC(Cn3cc(CC(C)C)nn3)C2)n[nH]1 (stereo not given),1.21
8,C=C1C2(C(=O)N3CCC(c4cccc(OC)c4OC)C3)CCC(C2)C1(C)C (stereo not given),1.19
9,O=C(CC1CCCCCC1)N1CCC(n2cc(-c3ccccn3)nn2)CC1,-0.34
10,Cc1nn(C)cc1-c1ccnc(N2CCCC(c3nc4c(C)cccc4[nH]3)C2)n1 (stereo not given),-1.2
11,O=C(Nc1ccc2nccnc2c1)c1csc(Cc2ccccc2)n1,-1.07
12,CC(C)(C)c1cn(C2CCN(C(=O)CC3CCCCCC3)CC2)nn1,-0.225
13,CCCC(NC(=O)c1ccc(C#N)cc1)c1ccccc1 (stereo not given),-0.32
14,O=c1c2cccc(F)c2ncn1CCC1CCCCN1C1CCCC1 (stereo not given),-0.825
15,Cc1nsc(NC(=O)NCCC2CCCCCC2)n1,-1.07
16,CC(=O)c1c(C)cc(C)c(CNC(C)CCCC(C)(C)O)c1C (stereo not given),-0.52
17,COC(=O)c1ccc(C(=O)N2CCNC(=O)C2Cc2ccccc2)cc1 (stereo not given),-0.49
18,CCC(CC)(CCC#N)CNCC1(N2CCOCC2)CCCC1,-0.575
19,COc1nc2c(cc1C(=O)N1CCOc3ccccc31)CCC2,0.225
20,C=C1C(C)(C)[C@H]2CC[C@]1(C(=O)N1CCC(n3cc(CCCC)nn3)CC1)C2,2.16
